The test system of the assay is LXRa homodimer (NR concentration 270 nM). In words: PBM binding z-score (relative to random genomic background probes); higher = stronger binding; sequences stand for … in GC…GCGATTGACAGCGTAGAATGAAGG
Summed up:
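Each nuclear receptor dimer, without ligand, was incubated for 1 h on custom Agilent 4×180K protein-binding microarrays. Binding was detected with antibodies against each partner (one per run), and scanned fluorescence was regression-normalized. The binding z-scores are referenced to random human genomic background probes.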
Turning to GATACAGGGTCAGCTAGAGGCCTGAGTATGGAAA, the PBM binding z-score was -0.546.

CTCGAAAGGTCGTGCTCAGGTGAGCATACCAAAC had a PBM binding z-score of -0.293.

On to CGTCCAAGGTCAAAGGTCAGTGAGGAGATGACGG, for which the PBM binding z-score was 4.05.

Turning to GATGCTAGGTCAACTGATGGTCAGCTAAAGCTCG, the PBM binding z-score was determined as 0.377.

Consider AGATTGAGGTTATTAAGATCAGGGAATTGCGGTC, for which the PBM binding z-score came out at 0.39.

Regarding CGTCCAAGGCCAATGCTAGGTCAGTGAAAGCATT, the PBM binding z-score came out at 0.187.

Turning to GAAACAGGGTCAAGGCCAGAGTACGCGTATTGAT, the PBM binding z-score is -0.0634.

As for CCGCCTAGGTCAGGGCCAGTATAGGAGGAACGTT, the PBM binding z-score is -0.253.

Take CCGAGTAGGTTAGGGGGCATTCAGGCAACGGTGA: the PBM binding z-score is 0.834.

Take ACTCGGAGGACAACGGTCAGAGCTACGCCAGTGA: the PBM binding z-score is -0.37.

On to CGTCAAAGTTCAACTAAGGTAACGTACAGCACGC, for which the PBM binding z-score amounted to 4.76.

With GCGACTGGGGCATCAGCAGGTTACAATAACTTAA, the PBM binding z-score is -0.328.

For the sequence TCTCGGAAGACACGAAAGGTCAGAGCTCGACATC, the PBM binding z-score was 1.85.

TCGAGAAGGTTAGTCGGGGCATTCAGCCAACATA showed a PBM binding z-score of -0.271.

Sequence AGAATGAGGTTATACGTAGATCAGGGAGGAAAGT displayed a PBM binding z-score of 0.0751.

Sequence ATATGTAGGTTATCGGGCCATTCAGTTTGCGCAT returned a PBM binding z-score of 0.565.

For the sequence TATACAGGGTAAAAGGCCAGAGTACGAATGTCGA, the PBM binding z-score came to 0.094.

Sequence CCTGCTAGGTAAATGGTCAGCTAAAGCAGCTCGC returned a PBM binding z-score of -0.748.

In turn, TCTAATTGGTCAAAGGTCACACACTCGAAATGCG had a PBM binding z-score of 4.4.

As to TCATATAGGTTAATGCTAGGTGAAAGTCCGATCT, the PBM binding z-score came out at 0.441.

In turn, TAGCCTAGGTCAGATCGGCCCAGTATACGCTATA had a PBM binding z-score of -0.637.

The sequence CAAACTAGGTAACAGAGGTCAAAGTCCGTGCGTA gave a PBM binding z-score of 7.34.

The values above are taken from the supplement of paper PMC6555819.
